Beta cell apopt: blocks beta cell apoptosis; protection from apoptosis, % (test concentration not listed); 0.8% of 300,000 active; INS-1E cytokine-induced death, ATP luminescence, 48 h; percent of positive-control rescue, neutral wells zero;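 active = Every replicate reaches about 75%, or at least half do and their mean reaches it too, limit read from the data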;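 note: 0% = cytokine-treated negative control wells and 100% = positive control rescue; higher means more ATP so stronger rescue from cytokine killing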
Calb FLC: affects C. albicans growth with fluconazole; growth inhibition, % (no concentration beside the values); 0.57% of 300,000 active; C. albicans CaCi-2 (fluconazole-resistant clinical isolate) + fluconazole, Alamar Blue growth, 48 h;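 active = growth inhibition above about 58% in most replicates, limit read from the data, passing the limit was not always enough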;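 note: all wells also contain fluconazole at 8 µg/ml as a sub-toxic cotreatment; 0% = median of DMSO wells and 100% = median of geldanamycin control wells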
MPTP block: permeability transition pore inhibition. isolated mouse mitochondria, Ca2+ swelling absorbance, 30 min. inhibition, % at 10 µM. 1.4% of 360,000 active;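 active = inhibition of 50% or more, scaled per plate between neutral and stimulator controls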;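 note: 0% = DMSO wells given calcium and 100% = 1 mM EGTA wells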
Mdm2-MdmX inh: inhibitors of human Mdm2/MdmX interaction; SaOS-2 split-luciferase Mdm2/MdmX complementation, luminescence; AID 485346; inhibition, % at 8 µM; 3% of 330,000 active; O15151+Q00987;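 active = inhibition of at least 50% at 8 µM in the primary screen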
CSC inhib: cancer stem cell inhibition; cancer stem cell-like cells viability, luminescence; AID 2717; 1.1% of 300,000 active; inhibition, % at 7.5 µM; in the data active = inhibition above about 75%; tested in HMLE shEcad cells
Rh123 counter: Rhodamine 123 counter-screen of mitochondrial pore hits; shares compounds with MPTP block; isolated mitochondria, membrane potential, Rhodamine 123 fluorescence; inhibition, % at 10 µM; 78% of 5,000 active; in the data active = inhibition above about 22%;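 note: 0% = DMSO vehicle and 100% = positive control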
MPTP swell DR: dose response confirmation of mitochondrial permeability transition pore inhibitors | shares compounds with MPTP block | isolated mitochondria swelling, absorbance | IC50, µM | 58% of 780 active; in the data active = IC50 below about 20 µM
MPTP cs DR: MPTP inhibitor counter-screen activity, dose response | shares compounds with MPTP block | isolated mitochondria counterscreen, fluorescence read-out | IC50, µM | 49% of 780 active; in the data active = IC50 below about 80 µM
Starred values were filed as active, the others as inactive; ? = inconclusive; / = not tested or not shown. Only some compounds are listed: those with a hit (about 4.8% of all), similar ones and a draw of the others.

SMILES	Beta cell apopt	Calb FLC	MPTP block	Mdm2-MdmX inh	CSC inhib	Rh123 counter	others
Cc1n[nH]c(=O)c2c(NC(=O)CSc3c(Cl)cccc3Cl)oc(C)c12	-2	2	-2	5	-5	/
O=C(Nc1ccccc1)Nc1ccc2ccccc2c1	3	11	87*	-58	8	83*
CC1(C(=O)Nc2ccc3c(c2)OCCO3)CN(S(C)(=O)=O)CC(=O)N1Cc1cccs1 (stereo not given)	/	/	-1	/	/	/
O=[N+]([O-])c1cccc(NC(=S)NCCc2ccccc2)c1	5	-79	95*	-11	11	96*
O=C(COc1cc(Cl)c(Cl)cc1Cl)Nc1cccc(O)c1	-7	1	3	14	8	/
OCCN(Cc1ccccn1)Cc1ccccn1	/	/	-8	/	/	/
O=C1NC(=Nc2ccccc2)S/C1=C\c1cccnc1	/	8	4	31	-4	/
COC(=O)[C@@]1(Sc2ccc(C)cc2)CC(=O)N(C(=O)CCc2ccccc2)[C@@H]1c1ccccc1	/	/	0	/	/	/
COc1ccc(/C=C/C(=O)c2ccccc2)cc1COc1ccc(F)cc1	3	-5	0	9	29	/
CN(CC(=O)Nc1ccc(Cl)cc1)c1ccc(S(=O)(=O)N2CCCCC2)cc1[N+](=O)[O-]	0	-6	82*	28	27	67*
CCCCOc1ccc(Br)cc1CSC(=N)N	/	-23	83*	/	/	108*
O=C(Nc1ccc(-c2csc(Nc3ccc(Cl)cc3)n2)cc1)c1ccccc1	3	/	2	-15	-3	/
CCOc1ccc(-n2c(C)c(C(=O)O)c3cc(OC)ccc32)cc1	/	1	1	9	13	/
Cc1ccc(OC(C)C(=O)N=Nc2c(O)[nH]c3ccc([N+](=O)[O-])cc23)cc1 (stereo not given)	-1	39	73*	9	46	68*
COc1cc(CCc2ccccc2)c(C(=O)O)c(O)c1CC=C(C)C	/	/	93*	/	/	69*
C[n+]1ccc(/C=N/Nc2nc(Cl)c(C#N)c(Cl)c2Cl)cc1	/	30	103*	23	-7	76*
COc1ccc(N2CCOCC2)c(NC(=O)c2cccs2)c1	-1	-16	-1	29	-25	/
O=C(Nc1cccc(C(F)(F)F)c1)C12CC3CC(CC(C3)C1)C2	1	-4	64*	-18	28	43*
CCC(=O)N1CCc2cc(S(=O)(=O)NCCC(=O)N3CCc4ccccc4C3)ccc21	24	?	76*	25	-9	61*
O=C(NNc1nc2ccc(F)cc2s1)c1cccc(F)c1	49	44	92*	37	63	76*
CCn1cc(C(=O)O)c(=O)c2cnc(N3CCN(C(=S)Nc4ccccc4C(F)(F)F)CC3)nc21	21	-11	4	9	-6	/
Oc1c(Cl)cc(Cl)cc1C1=NNC(c2ccc(Cl)cc2)C1 (stereo not given)	/	/	68*	/	/	30*
COc1ccc(Nc2nc(OC)nc(OC)n2)cc1	/	9	-2	-3	-5	/
Nc1nc(NC(=O)c2ccc(Cl)cc2)nn1-c1ccccc1	0	-5	81*	-5	12	35*
Cc1ccc(C#N)c(SCc2cc3c(cc2Cl)OCO3)n1	-4	0	0	24	1	/
Cn1c(=N)n(CC(O)c2cccc3ccccc23)c2ccccc21 (stereo not given)	6	1	90*	31	-6	5	MPTP swell DR=3.4*;MPTP cs DR=37*
Cc1ccc(Cl)cc1NC(=S)NCCCSC1CCCCC1	11	-26	99*	19	25	91*
O=C(Nc1ccsc1C(=O)O)c1cccc(Oc2ccccc2)c1	3	-1	1	-46	45	/
